Screening data as filed in PubChem.
Nrf2 block: Nrf2 pathway inhibition | A549 ARE-Fluc reporter, luciferase luminescence, 18-24 h | AID 504444 | Potency, µM (series often up to 46 µM), for inactives: at the highest dose activity change, negative = inhibition, usual class: inhibitors | hit rate 2.1% among 360,000; also: potency is read from the fitted curve at half-maximal effect; % is scaled to controls: 0 for no effect and ±100 for the full control effect; nearly all actives have a fitted effect of over 60% in size
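In this cell-based qHTS, ARE-driven firefly luciferase in A549 cells reports Nrf2 activity; the luminescent signal after BugLite lysis is the measured value, with a prior CellTiter-Fluor read for cell health.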
Nrf2 activator: Nrf2 pathway activation; AREc32 ARE-luciferase reporter (MCF7-derived line), luminescence, 24 h; Potency, µM (titrated, usually from 46.1 µM), without a hit: at the top dose activation, actives largely listed as activators; hit rate 0.31% among 410,000; AID 624171; also: potency is read from the fitted curve at half-maximal effect; % of control where 0% means no effect; nearly all actives have a fitted effect of over 65% in size
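AREc32 cells carrying an ARE-driven firefly luciferase reporter were seeded at 1000 cells/well in OPTI-MEM with 5% FBS, then exposed to compound for 24 hr at 37 deg C. Luminescence was read with Steady-Glo after 30 min at RT.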
p53 reactivator: restores transcriptional activity of mutant p53. H1299 p53-A138V BP100-luciferase reporter, luminescence, 24 h. Potency, µM (highest dose often 92.2 µM), for the others: top-dose activity change, positive = activation, usual class: activators. hit rate 0.063% among 320,000; also: potency is read from the fitted curve at half-maximal effect; % of control where 0% means no effect; nearly all actives have a fitted effect of over 45% in size
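H1299 (p53-null), stable ts p53-A138V + BP100-Luc; 1000 cells/well, Opti-MEM/10% FBS; cpd 4 pt, 1:5; 24 h, 37 deg C, 5% CO2; detection reagent 10 min RT; luminescence.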
BRCA1 expr act: BRCA1 expression activation; MCF7-BRCA1-FFLuc reporter, luminescence, 48 h; response scale: scaled: vehicle 0%, 10 µM genistein 100%; Potency, µM (highest dose often 46.1 µM), without a hit: at the top dose activation, usual class: activators; hit rate 1.1% among 380,000; AID 624202; also: potency is read from the fitted curve at half-maximal effect; nearly all actives have a fitted effect of over 80% in size
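48 h compound treatment of MCF7-BRCA1-FFLuc cells (phenol-red free MEM, 37 °C), then 15 min with luciferase substrate and luminescence imaging.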
IL2 activator: activates IL-2 in a cell-based reporter assay; hit rate 0.065% among 360,000; IL-2 activation reporter assay, cell-based qHTS; stimulated with anti-CD3/CD4/CD28 beads; in transgenic mouse T cells; activation, % (series mostly up to about 46 µM); in the data active = activation above about 50%; inconclusive = mostly about 30% to 49%; also: 0% is about no effect
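Readout is EGFP and DsRed signal by fluorescent plate cytometry after 18 h at 37 degrees C. Transgenic mouse T cells (750/well) received compound for 60 min before bead stimulation (anti-CD3, anti-CD4, anti-CD28); memory T cells served as non-tolerant control.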
A549 tox: counter-screen for Nrf2 inhibitors: cytotoxicity in A549 cells. A549 ARE-Fluc cells, CellTiter-Fluor viability, 18-24 h. Potency, µM (highest dose often 46 µM), for the others: at the top dose activity change, negative = cytotoxicity, most hits filed as inhibitors. hit rate 0.16% among 390,000. AID 504648; also: potency is read from the fitted curve at half-maximal effect; % is scaled to controls: 0 for no effect and ±100 for the full control effect
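A549 ARE_Fluc cells in 5% FBS OPTI-MEM were exposed to compounds in concentration-response for 18-24 h at 37 deg C. Viability was read by CellTiter-Fluor fluorescence (Ex 405/Em 525) after 30 min, before the luciferase read.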
* marks the source's active call; other numbers are inactive results; ? = inconclusive; / = no result given; [ ] = remark or other dose. This is a sample that favours compounds with a hit; in the whole collection about 3.2% have one here. Unless noted, calls follow the shape of the dose curve; as a rule, active = well fitted curve in the direction sought with a large enough effect; inconclusive = small, poorly fitted or top-dose-only effect, or another doubt; inactive = no such curve, though single readings can be large; an effect the other way counts as inactive or inconclusive.

SMILES	Nrf2 block	Nrf2 activator	p53 reactivator	BRCA1 expr act	IL2 activator	A549 tox
CC(C)(C)C(=O)N1CCN(c2nc3ccccc3s2)CC1	15%	3%	?	3.2µM*	0	2%
Cc1cccc(-n2ncc3c2CCCC3NC(=O)CCc2ccncc2)c1C (stereo unspecified)	5.8µM*	-1%	5%	-3%	-3	-7%
Cc1ccc(OCC(=O)Nc2ccc3nc(SCC(=O)N4CCOCC4)sc3c2)cc1C	-24%	5%	/	/	/	-7%
O=C(Nc1nc2ccsc2c(=O)s1)c1ccco1	?	1.3µM*	6%	3%	-3	-1%
COc1ccc(N(Cc2ccccc2)C(=O)c2nc(SC)ncc2Cl)cc1	?	13%	/	/	/	-14%
CCN(CC)c1ccc(NC2CC(=O)N(CCc3ccc(OC)cc3)C2=O)cc1 (stereo unspecified)	6%	0%	9%	-23%	125*	-5%
COC(=O)c1ccc(C2Nc3c(C)cc(C)cc3C3C=CCC32)cc1 (stereo unspecified)	4%	21%	/	/	/	-11%
Cc1ccc(NS(=O)(=O)c2cc3c(cc2N2CCC2)NC(=O)CC3)cc1C	?	/	/	/	/	10%
O=C(Nc1ccc(F)cc1)Nc1nnc(SCC(=O)N2CCCCC2)s1	/	0%	/	/	/	-2%
COc1ccc(CN(Cc2ccccc2)C(=O)c2ccccc2)cc1COc1ccc(NC(C)=O)cc1	23µM*	/	/	/	/	-18%
COc1ccccc1N1CCN(c2nc3ccc(C)cc3nc2-n2nc(C)cc2C)CC1	?	0%	/	/	/	-17%
O=C(NC(=S)Nc1ccc(N2CCCCC2)c(Cl)c1)c1ccc2c(c1)OCCO2	9.2µM*	2%	1%	-64%	-1	-7%
CS(=O)(=O)Nc1ccc(C2=NN(C(=O)C3CCCCC3)C(c3cccs3)C2)cc1 (stereo unspecified)	23µM*	7%	0%	-61%	0	-13%
Cc1nc2nc(C)c(CCC(=O)NCc3cccc(Cl)c3)c(C)n2n1	-7%	0%	/	0%	/	-3%
CC(C)CCNC(=O)[C@H](CC(C)C)NC(=O)[C@H]1O[C@@H]1C(=O)O	/	/	1%	/	/	/
CSc1ccc(C(=O)C2CCCN(C(=O)c3nn(C)c(=O)c4ccccc34)C2)cc1 (stereo unspecified)	18µM*	3%	-1%	-56%	-4	-18%
O=C(Nc1cccc(S(=O)(=O)N2CCCCC2)c1)c1ccc(Cl)nc1	21µM*	0%	4%	-40%	-1	-7%
CCc1cccc(CC)c1NC(=O)CCS(=O)(=O)c1ccc(Br)cc1	-20%	0%	/	/	/	13%
CC[C@]12c3[nH]c4ccc(Cl)cc4c3CCN1C(=O)[C@@H](CC(=O)NCC13CC4CC(CC(C4)C1)C3)C[C@@H]2C(=O)N1CCN(C(=O)C2CC2)CC1	23µM*	-1%	7%	-71%	-1	-29%
COC(=O)c1cccc(NC(=O)c2ccc(S(=O)(=O)N(C)c3ccccc3OC)cc2)c1	/	0%	/	-26%	-4	/
CCOC(=O)c1ccccc1NC(=O)CSc1cn(CC(=O)N2CCOCC2)c2ccccc12	4%	0%	/	/	/	5%
O=C(CCc1ccccc1)Nc1ccc2c(c1)OCCO2	/	-1%	?	11µM*	2	-4%
Cc1nc(NCc2ccco2)nc2c1C(=O)CC(C)C2 (stereo unspecified)	/	2µM*	0%	-77%	0	18%
CC(C)NC(=O)C1(C)CN(S(C)(=O)=O)CC(=O)N1C1CC1 (stereo unspecified)	/	/	/	/	0	/
S=C(Nc1ccc2c(c1)OCCO2)Nc1ccccc1Cl	18%	2%	18%	64%	0	4%
SMILES	Nrf2 block	Nrf2 activator	p53 reactivator	BRCA1 expr act	IL2 activator	A549 tox
N#Cc1cc2sc3nnc(-c4ccncc4)n3c2cc1C#N	6.5µM*	?	?	-54%	0	-26%
O=C(CSc1nn(-c2ccccc2)c(=S)s1)Nn1cnnc1	4%	0%	1%	2%	-1	-1%
FC(F)(F)c1cccc(N2CCN(C(=S)NC3CCCC3)CC2)c1	23µM*	0%	-6%	-38%	0	-17%
CC(C)c1ccc(C2N3CC4(C)CN2CC(c2ccccc2)(C3)C4=O)cc1 (stereo unspecified)	9%	-1%	/	/	/	24%
CC(C)C(=O)N1CCN(c2nc3ccc(Cl)cc3s2)CC1	?	3%	6%	5µM*	2	2%
Cc1cc2c(cc1C)NC1=C(N2)OC(c2cccc(O)c2)C1=O (stereo unspecified)	12%	3%	0%	36%	0	11%
Clc1cccc(Cl)c1C1Nc2cccc3cccc(c23)N1	9.2µM*	?	-83%	-45%	1	?
NC(=O)C(c1ccc(Cl)cc1)c1ccc(Sc2ccc(Cl)cc2)nn1 (stereo unspecified)	16µM*	3%	-4%	-37%	0	-12%
Cc1ccc(-c2nc(CSCC(=O)N3CCN(c4ccccn4)CC3)c(C)o2)cc1	16µM*	1%	1%	-34%	-3	-19%
Cc1ccc(-n2c(C)nc3c(cnn3-c3ccc(F)cc3)c2=O)cc1	15µM*	-1%	4%	-21%	0	-11%
CC1(Br)C(Sc2ccccc2[N+](=O)[O-])=Nc2ccccc21 (stereo unspecified)	/	0%	/	-57%	-1	/
CCc1nc2oc3ccccc3c(=O)c2cc1C(=O)OC	?	?	?	3.2µM*	0	-2%
CC1CCCC(NC(=O)CCNS(=O)(=O)c2ccc(Br)cc2)C1C (stereo unspecified)	15µM*	1%	0%	-14%	0	?
Cc1cnc(C(=O)Nc2nnc(C3CC3)s2)cn1	?	-1%	12%	7%[1.84 µM]	4	-12%
Cn1cnc([N+](=O)[O-])c1S(=O)(=O)c1ccc(Cl)cc1	18µM*	-2%	-30%	-58%	-4	?
COc1cccc(NC(=O)CN2C(=O)C3(SCC(=O)N3c3cc(C)cc(C)c3)c3ccccc32)c1 (stereo unspecified)	-10%	-1%	/	-9%	/	-8%
Cc1ccc(S(=O)(=O)c2nc(S(C)(=O)=O)sc2N2CCC(O)CC2)cc1	-4%	8.9µM*	9%	-20%	-2	0%
O=C(/C=C/c1ccco1)NCCc1ccc(F)cc1	?	14µM*	17%	96%	1	-12%
Cc1c(C(=O)N2CCC(C)CC2)c(S(=O)(=O)Nc2cccc(C(F)(F)F)c2)c(C)n1C	/	0%	/	/	/	-10%
O=C(Nc1nc2cc3c(cc2s1)OCCO3)c1ccc([N+](=O)[O-])o1	19%	7.1µM*	?	-6%	-3	-4%
Cc1ccc(CNC(=O)C(=O)NCC2OCCN2S(=O)(=O)c2ccc3c(c2)OCCO3)cc1 (stereo unspecified)	10µM*	0%	0%	-19%	0	8%
